From PubChem BioAssay AID1159580 (chemical genetic matrix, 2015)
The whole screen tested about 5,500 compounds, of which about 2,000 (36%) were called active. Inconclusive results (about 18%) are left out. No stated cut-off is given here; in the data, active means normalized growth mostly below about 0.91 (no sharp cut-off); inconclusive means no clear call, values can overlap the other calls; inactive means mostly above about 0.92. The list shows a part of the results.

Test: chemical genetic growth profiling, strain panel (AID 1159580);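 further: tested at 20 µM; growth read once vehicle control cultures reached saturation at 30 °C; 1 = growth at the plate median or of vehicle wells; lower values mean less growth of the strain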
Settings: growth OD

Measured: normalized growth

CC(C)c1c(O)c(-c2cc3c(c(C(C)C)c2O)CCC2C(C)(C)CCC[C@]32C)cc2c1CCC1C(C)(C)CCC[C@]21C (some centres not stated)
inactive: S. cerevisiae deletion strains, locus YJR075W, strain HOC1, active compounds read low 1.01 | S. cerevisiae deletion strains, locus YKL009W, strain mrt4, active compounds read low 1.06 | S. cerevisiae deletion strains, locus YKL068W, active compounds read low 1.01 | S. cerevisiae deletion strains, locus YKL085W, strain MDH1 (second series), active compounds read low 1.07 | S. cerevisiae deletion strains, locus YKL085W, strain MDH1, active compounds read low 1.07 | S. cerevisiae deletion strains, locus YKL160W, strain elf1, active compounds read low 0.984 | S. cerevisiae deletion strains, locus YKL190W, strain CNB1, active compounds read low 1.01 | S. cerevisiae deletion strains, locus YKR001C, strain vps1, active compounds read low 1.03 | S. cerevisiae deletion strains, locus YKR026C, strain gcn3, active compounds read low 0.993 | S. cerevisiae deletion strains, locus YKR091W, strain srl3, active compounds read low 0.971 | S. cerevisiae deletion strains, locus YLL001W, strain dnm1, active compounds read low 1.01 | S. cerevisiae deletion strains, locus YLL026W, active compounds read low 0.997 | S. cerevisiae deletion strains, locus YLL041C, strain sdh2, active compounds read low 1.02 | S. cerevisiae deletion strains, locus YLR027C, strain aat2, active compounds read low 0.983 | S. cerevisiae deletion strains, locus YLR039C, strain RIC1, active compounds read low 1.07 | S. cerevisiae deletion strains, locus YLR058C, strain SHM2, active compounds read low 1.02 | S. cerevisiae deletion strains, locus YLR102C, strain apc9, active compounds read low 1.02 | S. cerevisiae deletion strains, locus YLR113W, strain HOG1, active compounds read low 0.996 | S. cerevisiae deletion strains, locus YLR221C, strain rsa3, active compounds read low 1.02 | S. cerevisiae deletion strains, locus YLR258W, strain gsy2, active compounds read low 0.974 | S. cerevisiae deletion strains, locus YLR262C, strain YPT6 (second series), active compounds read low 0.987 | S. cerevisiae deletion strains, locus YLR262C, strain YPT6, active compounds read low 1.05 | S. cerevisiae deletion strains, locus YLR268W, strain sec22, active compounds read low 1.01 | S. cerevisiae deletion strains, locus YLR320W, strain mms22, active compounds read low 1.02 | S. cerevisiae deletion strains, locus YLR330W, strain CHS5, active compounds read low 1.01 | S. cerevisiae deletion strains, locus YLR342W, strain FKS1 (second series), active compounds read low 1.04 | S. cerevisiae deletion strains, locus YLR342W, strain FKS1, active compounds read low 0.99 | S. cerevisiae deletion strains, locus YLR357W, strain rsc2, active compounds read low 0.976 | S. cerevisiae deletion strains, locus YLR370C, strain arc18, active compounds read low 0.982 | S. cerevisiae deletion strains, locus YLR371W, strain rom2, active compounds read low 1.02 | S. cerevisiae deletion strains, locus YLR384C, strain iki3, active compounds read low 0.972 | S. cerevisiae deletion strains, locus YLR418C, strain cdc73, active compounds read low 1.01 | S. cerevisiae deletion strains, locus YML016C, strain PPZ1, active compounds read low 1.02 | S. cerevisiae deletion strains, locus YML032C, strain rad52, active compounds read low 1.03 | S. cerevisiae deletion strains, locus YML120C, strain ndi1, active compounds read low 1 | S. cerevisiae deletion strains, locus YML124C, strain tub3, active compounds read low 1.01 | S. cerevisiae deletion strains, locus YMR058W, strain fet3, active compounds read low 0.982 | S. cerevisiae deletion strains, locus YMR078C, strain ctf18, active compounds read low 1.01 | S. cerevisiae deletion strains, locus YMR125W, strain sto1, active compounds read low 0.968 | S. cerevisiae deletion strains, locus YMR129W, active compounds read low 0.98 | S. cerevisiae deletion strains, locus YMR205C, strain PFK2, active compounds read low 0.973 | S. cerevisiae deletion strains, locus YMR223W, strain ubp8, active compounds read low 1.03 | S. cerevisiae deletion strains, locus YMR231W, strain pep5, active compounds read low 1.04 | S. cerevisiae deletion strains, locus YMR263W, strain SAP30, active compounds read low 1.02 | S. cerevisiae deletion strains, locus YMR307W, strain GAS1, active compounds read low 1.03 | S. cerevisiae deletion strains, locus YNL067W, strain RPL9B, active compounds read low 1.02 | S. cerevisiae deletion strains, locus YNL071W, strain lat1, active compounds read low 0.995 | S. cerevisiae deletion strains, locus YNL128W, strain TEP1, active compounds read low 1.01 | S. cerevisiae deletion strains, locus YNL153C, strain GIM3, active compounds read low 0.998 | S. cerevisiae deletion strains, locus YNL183C, strain NPR1, active compounds read low 0.946 | S. cerevisiae deletion strains, locus YNL209W, strain ssb2, active compounds read low 0.986 | S. cerevisiae deletion strains, locus YNL233W, strain BNI4, active compounds read low 0.999 | S. cerevisiae deletion strains, locus YNL248C, strain rpa49, active compounds read low 0.953 | S. cerevisiae deletion strains, locus YNL250W, strain rad50, active compounds read low 1.02 | S. cerevisiae deletion strains, locus YNL271C, strain bni1, active compounds read low 1.03 | S. cerevisiae deletion strains, locus YNL298W, strain CLA4, active compounds read low 1.03 | S. cerevisiae deletion strains, locus YNL307C, strain MCK1, active compounds read low 1.04 | S. cerevisiae deletion strains, locus YNL322C, strain KRE1 (second series), active compounds read low 0.963 | S. cerevisiae deletion strains, locus YNL322C, strain KRE1, active compounds read low 1.02 | S. cerevisiae deletion strains, locus YNR049C, strain mso1, active compounds read low 0.963 | S. cerevisiae deletion strains, locus YNR052C, strain pop2, active compounds read low 1.02 | S. cerevisiae deletion strains, locus YOL006C, strain TOP1, active compounds read low 1.06 | S. cerevisiae deletion strains, locus YOL012C, strain htz1 0.995 | S. cerevisiae deletion strains, locus YOL147C, strain pex11, active compounds read low 1.01 | S. cerevisiae deletion strains, locus YOR001W, strain rrp6, active compounds read low 1.02 | S. cerevisiae deletion strains, locus YOR061W, strain CKA2, active compounds read low 1.02 | S. cerevisiae deletion strains, locus YOR069W, strain VPS5, active compounds read low 1.01 | S. cerevisiae deletion strains, locus YOR070C, strain gyp1, active compounds read low 0.989 | S. cerevisiae deletion strains, locus YOR080W, strain dia2, active compounds read low 0.953 | S. cerevisiae deletion strains, locus YOR083W, strain WHI5, active compounds read low 0.997 | S. cerevisiae deletion strains, locus YOR106W, strain vam3, active compounds read low 0.985 | S. cerevisiae deletion strains, locus YOR136W, strain idh2, active compounds read low 1.01 | S. cerevisiae deletion strains, locus YOR144C, strain elg1, active compounds read low 1.01 | S. cerevisiae deletion strains, locus YOR184W, strain ser1, active compounds read low 1.04 | S. cerevisiae deletion strains, locus YOR231W, strain MKK1, active compounds read low 0.958 | S. cerevisiae deletion strains, locus YOR265W, strain rbl2, active compounds read low 1 | S. cerevisiae deletion strains, locus YOR270C, strain vph1, active compounds read low 1 | S. cerevisiae deletion strains, locus YOR290C, strain snf2, active compounds read low 0.957 | S. cerevisiae deletion strains, locus YOR316C, strain cot1, active compounds read low 1.02 | S. cerevisiae deletion strains, locus YPL051W, strain arl3, active compounds read low 0.999 | S. cerevisiae deletion strains, locus YPL055C, strain LGE1, active compounds read low 1.02 | S. cerevisiae deletion strains, locus YPL078C, strain atp4, active compounds read low 0.986 | S. cerevisiae deletion strains, locus YPL106C, strain sse1, active compounds read low 0.948 | S. cerevisiae deletion strains, locus YPL240C, strain hsp82, active compounds read low 0.996 | S. cerevisiae deletion strains, locus YPL241C, strain CIN2, active compounds read low 1.02 | S. cerevisiae deletion strains, locus YPL256C, strain CLN2, active compounds read low 0.949 | S. cerevisiae deletion strains, locus YPR119W, strain clb2, active compounds read low 1.01 | S. cerevisiae deletion strains, locus YPR141C, strain kar3, active compounds read low 1.02 | S. cerevisiae deletion strains, locus YPR163C, strain tif3, active compounds read low 1.01 | S. cerevisiae deletion strains, locus YPR167C, strain met16, active compounds read low 1.02 | S. cerevisiae deletion strains, strain wtn01, active compounds read low 1.02 | S. cerevisiae strains, strain wild type, active compounds read low 1.02
